Measurements published in the supplement of paper PMC11732987, “Enantioselective OTUD7B fragment discovery through chemoproteomics screening and high-throughput optimisation” (Communications Chemistry, 2025).

Legend:
Experiment in all cases: log2 ratio of Biotin-Ahx-Ub-VS probe labelling (fragment/DMSO); higher = less target engagement (more negative = stronger competition), active = hit call of the paper (q ≤ 0.05, log2 ratio ≤ -1)
Conditions in all cases: compound concentration: 200 uM; treatment time: 3 h
USP42 = target: T1, USP42 (UniProt Q9H9J4)
T1 sequence (whole entry): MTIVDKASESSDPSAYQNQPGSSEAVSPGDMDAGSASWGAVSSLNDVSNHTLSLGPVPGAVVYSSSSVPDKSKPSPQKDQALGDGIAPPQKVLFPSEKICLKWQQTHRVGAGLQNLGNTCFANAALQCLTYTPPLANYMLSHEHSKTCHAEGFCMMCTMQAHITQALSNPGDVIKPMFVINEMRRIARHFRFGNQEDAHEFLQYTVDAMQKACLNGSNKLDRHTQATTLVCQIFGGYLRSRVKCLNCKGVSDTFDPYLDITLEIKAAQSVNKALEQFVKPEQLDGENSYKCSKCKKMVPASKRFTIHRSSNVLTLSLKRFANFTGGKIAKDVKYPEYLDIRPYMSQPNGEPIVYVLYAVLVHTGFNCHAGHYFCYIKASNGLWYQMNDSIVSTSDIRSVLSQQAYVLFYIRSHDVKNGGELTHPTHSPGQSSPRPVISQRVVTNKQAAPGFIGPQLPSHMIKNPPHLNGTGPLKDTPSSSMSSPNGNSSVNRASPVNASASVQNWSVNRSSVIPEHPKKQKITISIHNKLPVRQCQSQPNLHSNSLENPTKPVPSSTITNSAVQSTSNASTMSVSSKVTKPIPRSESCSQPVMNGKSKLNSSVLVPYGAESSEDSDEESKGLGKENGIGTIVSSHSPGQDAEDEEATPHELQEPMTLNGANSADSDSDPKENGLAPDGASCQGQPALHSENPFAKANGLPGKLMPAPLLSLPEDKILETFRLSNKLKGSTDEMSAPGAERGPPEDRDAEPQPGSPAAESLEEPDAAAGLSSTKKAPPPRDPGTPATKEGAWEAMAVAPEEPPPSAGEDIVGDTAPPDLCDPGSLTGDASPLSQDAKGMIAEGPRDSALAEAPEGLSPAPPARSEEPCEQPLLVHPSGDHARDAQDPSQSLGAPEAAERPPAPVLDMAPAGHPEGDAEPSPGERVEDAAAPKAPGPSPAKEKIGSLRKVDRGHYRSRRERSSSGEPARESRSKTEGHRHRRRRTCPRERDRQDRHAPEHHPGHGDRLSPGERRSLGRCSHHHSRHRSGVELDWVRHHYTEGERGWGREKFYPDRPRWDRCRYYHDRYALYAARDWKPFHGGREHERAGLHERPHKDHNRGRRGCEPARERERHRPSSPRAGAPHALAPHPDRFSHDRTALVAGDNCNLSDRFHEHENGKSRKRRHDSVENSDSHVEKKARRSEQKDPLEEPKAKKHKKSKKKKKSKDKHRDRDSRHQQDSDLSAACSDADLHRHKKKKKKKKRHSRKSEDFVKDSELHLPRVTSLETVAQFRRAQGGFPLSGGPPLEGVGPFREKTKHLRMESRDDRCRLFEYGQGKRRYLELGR
Method in brief: (§1)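 HEK293T lysate (495 µg per sample, in Tris/CHAPS/IGEPAL buffer with protease inhibitors) was exposed in triplicate for 3 h to fragment at 200 µM or to vehicle, then to Biotin-Ahx-Ub-VS at 0.5 µM final for 1 h. Labelled DUBs were enriched on NeutrAvidin, digested with LysC and trypsin, and analysed by diaPASEF LC-MS/MS. Spectronaut label-free quantities were normalised to the global median, and values are average log2 ratios of fragment over vehicle from an unpaired t-test. Only proteins with ≥2 unique peptides were used.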

USP46 = USP46 (UniProt P62068)
Method in brief: as §1

USP47 = target: T2, USP47 (UniProt Q96K76)
T2 sequence (whole entry): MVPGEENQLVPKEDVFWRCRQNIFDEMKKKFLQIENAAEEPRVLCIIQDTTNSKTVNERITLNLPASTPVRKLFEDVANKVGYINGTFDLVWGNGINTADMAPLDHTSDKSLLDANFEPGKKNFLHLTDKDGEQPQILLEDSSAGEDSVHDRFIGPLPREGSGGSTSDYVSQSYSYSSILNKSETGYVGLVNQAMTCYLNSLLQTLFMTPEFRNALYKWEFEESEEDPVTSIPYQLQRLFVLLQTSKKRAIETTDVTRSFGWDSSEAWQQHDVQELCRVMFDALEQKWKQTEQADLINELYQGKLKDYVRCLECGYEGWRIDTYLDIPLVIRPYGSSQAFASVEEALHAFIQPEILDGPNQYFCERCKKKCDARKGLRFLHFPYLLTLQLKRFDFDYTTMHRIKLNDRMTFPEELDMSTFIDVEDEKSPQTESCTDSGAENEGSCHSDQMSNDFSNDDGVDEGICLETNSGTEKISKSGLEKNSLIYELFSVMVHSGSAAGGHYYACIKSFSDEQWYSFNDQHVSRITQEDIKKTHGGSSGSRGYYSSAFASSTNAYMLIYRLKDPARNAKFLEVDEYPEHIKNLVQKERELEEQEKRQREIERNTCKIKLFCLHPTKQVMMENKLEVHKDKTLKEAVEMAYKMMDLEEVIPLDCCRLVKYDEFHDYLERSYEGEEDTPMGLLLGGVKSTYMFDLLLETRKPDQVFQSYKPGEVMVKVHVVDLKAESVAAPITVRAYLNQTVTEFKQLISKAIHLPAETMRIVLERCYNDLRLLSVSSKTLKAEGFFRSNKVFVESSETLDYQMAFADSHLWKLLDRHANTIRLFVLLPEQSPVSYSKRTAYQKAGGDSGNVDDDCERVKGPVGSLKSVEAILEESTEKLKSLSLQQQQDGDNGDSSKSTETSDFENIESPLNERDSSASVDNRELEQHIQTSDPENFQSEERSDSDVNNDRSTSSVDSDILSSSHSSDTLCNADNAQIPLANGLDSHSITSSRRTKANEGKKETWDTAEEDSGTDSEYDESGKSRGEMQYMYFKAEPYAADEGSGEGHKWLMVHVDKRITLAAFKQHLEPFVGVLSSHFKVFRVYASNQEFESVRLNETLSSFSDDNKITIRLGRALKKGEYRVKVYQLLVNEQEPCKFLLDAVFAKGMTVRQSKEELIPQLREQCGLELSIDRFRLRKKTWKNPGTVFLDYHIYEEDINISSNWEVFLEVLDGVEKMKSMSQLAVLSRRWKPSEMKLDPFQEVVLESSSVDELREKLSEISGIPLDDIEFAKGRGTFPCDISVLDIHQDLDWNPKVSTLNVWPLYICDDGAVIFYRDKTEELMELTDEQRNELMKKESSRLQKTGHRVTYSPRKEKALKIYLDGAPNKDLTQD
Method in brief: as §1

USP48 = target: T3, USP48 (UniProt Q86UV5)
T3 sequence (whole entry): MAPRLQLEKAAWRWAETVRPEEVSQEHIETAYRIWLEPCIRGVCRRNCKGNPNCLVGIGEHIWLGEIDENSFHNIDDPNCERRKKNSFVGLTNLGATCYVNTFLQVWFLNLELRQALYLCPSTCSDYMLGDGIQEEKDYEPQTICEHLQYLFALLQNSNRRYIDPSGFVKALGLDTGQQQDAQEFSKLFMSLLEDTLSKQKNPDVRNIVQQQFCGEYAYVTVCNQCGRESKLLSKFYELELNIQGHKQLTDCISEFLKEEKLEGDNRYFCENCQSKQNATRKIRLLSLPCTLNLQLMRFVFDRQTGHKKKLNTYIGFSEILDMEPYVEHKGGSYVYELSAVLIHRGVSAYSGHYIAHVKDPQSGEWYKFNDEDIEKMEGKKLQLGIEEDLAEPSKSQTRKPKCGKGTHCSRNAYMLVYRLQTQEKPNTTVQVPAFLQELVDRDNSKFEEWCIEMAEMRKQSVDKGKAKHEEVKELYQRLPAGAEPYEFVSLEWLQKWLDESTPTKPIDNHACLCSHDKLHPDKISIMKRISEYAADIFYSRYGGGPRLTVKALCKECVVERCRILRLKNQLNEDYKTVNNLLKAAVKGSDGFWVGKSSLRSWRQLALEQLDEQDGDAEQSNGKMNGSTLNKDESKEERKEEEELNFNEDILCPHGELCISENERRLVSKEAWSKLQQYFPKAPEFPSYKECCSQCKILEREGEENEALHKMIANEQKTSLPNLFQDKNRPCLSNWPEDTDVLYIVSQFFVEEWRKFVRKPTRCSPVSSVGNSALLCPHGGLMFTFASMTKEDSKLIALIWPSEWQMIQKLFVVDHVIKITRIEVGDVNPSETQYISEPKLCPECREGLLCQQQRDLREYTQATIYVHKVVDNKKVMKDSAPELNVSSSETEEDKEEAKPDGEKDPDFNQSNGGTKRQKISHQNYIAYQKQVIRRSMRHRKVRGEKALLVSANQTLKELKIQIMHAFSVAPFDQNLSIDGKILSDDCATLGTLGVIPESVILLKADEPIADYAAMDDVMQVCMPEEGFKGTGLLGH
Method in brief: as §1

USP5 = target: T4, USP5 (UniProt P45974)
T4 sequence (whole entry): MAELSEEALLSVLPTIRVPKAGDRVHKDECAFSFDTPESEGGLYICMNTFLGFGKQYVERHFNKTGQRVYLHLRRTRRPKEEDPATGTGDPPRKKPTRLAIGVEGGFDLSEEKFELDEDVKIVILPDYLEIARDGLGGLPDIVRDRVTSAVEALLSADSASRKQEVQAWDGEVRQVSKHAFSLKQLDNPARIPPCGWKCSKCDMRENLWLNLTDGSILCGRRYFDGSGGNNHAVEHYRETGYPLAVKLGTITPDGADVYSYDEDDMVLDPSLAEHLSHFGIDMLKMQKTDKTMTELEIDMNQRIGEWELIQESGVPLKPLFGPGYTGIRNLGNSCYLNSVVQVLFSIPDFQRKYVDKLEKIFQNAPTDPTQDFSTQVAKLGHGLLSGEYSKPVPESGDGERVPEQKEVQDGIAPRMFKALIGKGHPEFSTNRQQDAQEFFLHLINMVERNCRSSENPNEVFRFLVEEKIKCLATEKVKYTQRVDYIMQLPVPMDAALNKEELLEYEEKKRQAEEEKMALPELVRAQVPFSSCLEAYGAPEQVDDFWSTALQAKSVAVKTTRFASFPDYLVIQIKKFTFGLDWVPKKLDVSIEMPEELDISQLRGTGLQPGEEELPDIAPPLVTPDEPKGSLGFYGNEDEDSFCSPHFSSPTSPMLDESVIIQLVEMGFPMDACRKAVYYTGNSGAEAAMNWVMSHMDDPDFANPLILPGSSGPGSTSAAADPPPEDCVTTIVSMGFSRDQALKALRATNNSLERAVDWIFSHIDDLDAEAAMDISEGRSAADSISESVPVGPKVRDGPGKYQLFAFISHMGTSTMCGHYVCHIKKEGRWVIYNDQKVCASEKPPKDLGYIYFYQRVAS
Method in brief: as §1

USP54 = USP54 (UniProt Q70EL1)
Method in brief: as §1

USP7 = USP7 (UniProt Q93009)
Method in brief: as §1

USP8 = target: T5, USP8 (UniProt P40818)
T5 sequence (whole entry): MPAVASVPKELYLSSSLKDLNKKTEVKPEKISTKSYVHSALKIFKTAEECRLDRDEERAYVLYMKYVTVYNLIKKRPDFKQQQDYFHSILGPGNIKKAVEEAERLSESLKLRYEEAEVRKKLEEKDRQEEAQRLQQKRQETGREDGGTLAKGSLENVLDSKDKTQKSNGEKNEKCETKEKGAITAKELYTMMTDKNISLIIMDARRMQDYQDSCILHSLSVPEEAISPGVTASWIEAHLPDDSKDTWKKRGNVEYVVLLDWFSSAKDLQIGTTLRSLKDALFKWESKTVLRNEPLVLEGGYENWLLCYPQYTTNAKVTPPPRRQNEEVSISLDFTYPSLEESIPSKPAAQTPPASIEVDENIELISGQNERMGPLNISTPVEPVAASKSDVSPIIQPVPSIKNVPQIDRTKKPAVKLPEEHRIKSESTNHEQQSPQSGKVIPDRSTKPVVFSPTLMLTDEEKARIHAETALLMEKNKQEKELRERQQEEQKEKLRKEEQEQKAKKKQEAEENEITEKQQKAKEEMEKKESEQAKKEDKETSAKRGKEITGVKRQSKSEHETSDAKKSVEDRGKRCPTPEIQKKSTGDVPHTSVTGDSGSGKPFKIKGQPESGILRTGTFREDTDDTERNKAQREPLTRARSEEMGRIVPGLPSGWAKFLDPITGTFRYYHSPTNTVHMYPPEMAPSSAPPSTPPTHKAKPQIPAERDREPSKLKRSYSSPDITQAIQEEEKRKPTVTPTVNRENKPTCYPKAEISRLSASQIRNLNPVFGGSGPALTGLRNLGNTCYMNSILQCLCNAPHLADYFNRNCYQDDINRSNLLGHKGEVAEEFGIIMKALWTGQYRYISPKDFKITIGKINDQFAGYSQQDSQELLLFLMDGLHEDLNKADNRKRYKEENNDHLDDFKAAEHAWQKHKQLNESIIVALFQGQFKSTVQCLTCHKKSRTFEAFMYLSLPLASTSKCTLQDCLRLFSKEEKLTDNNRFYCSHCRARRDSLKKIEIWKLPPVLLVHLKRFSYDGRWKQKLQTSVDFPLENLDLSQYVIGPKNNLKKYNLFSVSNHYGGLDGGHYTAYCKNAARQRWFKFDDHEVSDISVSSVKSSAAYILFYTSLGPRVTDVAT
Method in brief: as §1

Measured: log2 ratio of Biotin-Ahx-Ub-VS probe labelling

Sequence of USP46 (P62068 whole entry): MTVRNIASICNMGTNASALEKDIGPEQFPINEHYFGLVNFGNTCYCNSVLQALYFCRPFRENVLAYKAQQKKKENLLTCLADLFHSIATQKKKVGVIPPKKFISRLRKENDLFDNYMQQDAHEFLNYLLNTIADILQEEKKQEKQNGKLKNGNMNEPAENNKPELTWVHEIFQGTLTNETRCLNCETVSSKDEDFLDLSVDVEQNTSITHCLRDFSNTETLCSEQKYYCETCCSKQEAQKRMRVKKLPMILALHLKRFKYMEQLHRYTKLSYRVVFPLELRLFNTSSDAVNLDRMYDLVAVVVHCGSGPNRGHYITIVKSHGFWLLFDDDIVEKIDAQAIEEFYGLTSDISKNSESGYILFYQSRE
Sequence of USP7 (Q93009 whole entry, looked up): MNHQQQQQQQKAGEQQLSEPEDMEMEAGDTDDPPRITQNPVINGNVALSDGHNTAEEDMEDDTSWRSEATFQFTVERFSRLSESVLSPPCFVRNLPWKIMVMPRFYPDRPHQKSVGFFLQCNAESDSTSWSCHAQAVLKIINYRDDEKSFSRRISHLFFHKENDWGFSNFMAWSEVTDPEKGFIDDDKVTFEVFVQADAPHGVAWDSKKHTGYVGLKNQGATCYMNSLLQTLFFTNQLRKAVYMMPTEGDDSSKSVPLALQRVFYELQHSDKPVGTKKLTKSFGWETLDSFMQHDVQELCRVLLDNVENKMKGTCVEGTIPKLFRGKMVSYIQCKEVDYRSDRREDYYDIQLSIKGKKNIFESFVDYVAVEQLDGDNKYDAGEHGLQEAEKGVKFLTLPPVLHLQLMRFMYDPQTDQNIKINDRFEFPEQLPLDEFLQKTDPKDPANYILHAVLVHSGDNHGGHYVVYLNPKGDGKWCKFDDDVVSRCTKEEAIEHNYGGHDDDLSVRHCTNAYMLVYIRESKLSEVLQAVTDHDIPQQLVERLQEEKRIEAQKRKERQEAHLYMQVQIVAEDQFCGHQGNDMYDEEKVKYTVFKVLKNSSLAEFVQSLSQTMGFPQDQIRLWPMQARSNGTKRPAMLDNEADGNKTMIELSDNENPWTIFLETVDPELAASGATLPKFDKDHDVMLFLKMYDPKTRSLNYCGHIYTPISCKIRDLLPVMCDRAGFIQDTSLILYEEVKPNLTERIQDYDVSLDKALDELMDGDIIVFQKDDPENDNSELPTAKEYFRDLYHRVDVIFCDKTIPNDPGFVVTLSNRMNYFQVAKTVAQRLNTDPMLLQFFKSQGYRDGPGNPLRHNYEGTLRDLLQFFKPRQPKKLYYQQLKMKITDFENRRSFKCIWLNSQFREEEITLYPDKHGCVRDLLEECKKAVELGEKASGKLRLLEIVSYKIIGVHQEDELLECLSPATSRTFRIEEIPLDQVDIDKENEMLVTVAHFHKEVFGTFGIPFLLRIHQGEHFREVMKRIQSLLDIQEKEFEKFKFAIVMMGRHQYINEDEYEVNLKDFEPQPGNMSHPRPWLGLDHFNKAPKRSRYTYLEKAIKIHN
Sequence of USP54 (Q70EL1 whole entry): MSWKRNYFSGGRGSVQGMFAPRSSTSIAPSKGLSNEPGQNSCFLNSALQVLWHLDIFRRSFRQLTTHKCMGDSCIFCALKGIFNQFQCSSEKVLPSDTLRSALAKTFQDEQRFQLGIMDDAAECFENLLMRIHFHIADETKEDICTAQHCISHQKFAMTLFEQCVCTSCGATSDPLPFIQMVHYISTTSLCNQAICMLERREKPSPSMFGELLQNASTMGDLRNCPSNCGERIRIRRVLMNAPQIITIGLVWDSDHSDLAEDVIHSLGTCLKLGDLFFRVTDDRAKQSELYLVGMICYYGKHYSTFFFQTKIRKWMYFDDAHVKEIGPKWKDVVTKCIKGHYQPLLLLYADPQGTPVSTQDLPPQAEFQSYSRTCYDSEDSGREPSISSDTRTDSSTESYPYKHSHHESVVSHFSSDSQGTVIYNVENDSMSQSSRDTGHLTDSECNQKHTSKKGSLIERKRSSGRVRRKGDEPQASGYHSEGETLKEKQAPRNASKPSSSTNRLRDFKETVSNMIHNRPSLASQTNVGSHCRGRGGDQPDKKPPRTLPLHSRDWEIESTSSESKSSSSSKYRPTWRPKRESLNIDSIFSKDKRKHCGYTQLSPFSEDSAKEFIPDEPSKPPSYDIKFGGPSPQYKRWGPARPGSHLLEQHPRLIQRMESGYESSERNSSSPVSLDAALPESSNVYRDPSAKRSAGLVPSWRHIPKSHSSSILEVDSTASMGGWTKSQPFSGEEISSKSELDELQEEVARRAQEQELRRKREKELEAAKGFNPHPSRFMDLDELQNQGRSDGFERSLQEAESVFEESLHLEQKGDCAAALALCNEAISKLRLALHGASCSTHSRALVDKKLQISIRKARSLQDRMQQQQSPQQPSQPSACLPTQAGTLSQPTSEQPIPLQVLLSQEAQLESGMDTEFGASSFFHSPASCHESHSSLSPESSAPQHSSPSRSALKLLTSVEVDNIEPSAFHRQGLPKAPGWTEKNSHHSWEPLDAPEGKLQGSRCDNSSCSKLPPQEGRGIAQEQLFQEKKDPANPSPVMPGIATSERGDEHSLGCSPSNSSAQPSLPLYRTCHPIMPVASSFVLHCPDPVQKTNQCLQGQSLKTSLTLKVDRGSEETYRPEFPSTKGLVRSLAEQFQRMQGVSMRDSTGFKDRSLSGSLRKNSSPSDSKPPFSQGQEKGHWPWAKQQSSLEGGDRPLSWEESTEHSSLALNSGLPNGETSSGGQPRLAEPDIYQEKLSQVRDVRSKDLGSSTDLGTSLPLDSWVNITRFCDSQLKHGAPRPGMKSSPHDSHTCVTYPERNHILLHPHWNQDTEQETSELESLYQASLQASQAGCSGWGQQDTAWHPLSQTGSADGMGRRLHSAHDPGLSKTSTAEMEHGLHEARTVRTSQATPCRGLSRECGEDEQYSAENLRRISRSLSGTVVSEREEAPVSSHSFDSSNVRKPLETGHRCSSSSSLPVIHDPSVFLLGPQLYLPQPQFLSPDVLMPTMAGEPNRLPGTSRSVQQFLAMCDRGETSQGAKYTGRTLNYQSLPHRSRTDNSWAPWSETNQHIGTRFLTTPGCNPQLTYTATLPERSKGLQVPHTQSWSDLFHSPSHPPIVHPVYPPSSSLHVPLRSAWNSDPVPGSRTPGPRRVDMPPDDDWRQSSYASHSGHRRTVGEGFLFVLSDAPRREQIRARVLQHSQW

Cc1cccn2cc(CCNC(=O)CCl)nc12.Cl
inactive: USP42 0.274 | USP46 -0.16 | USP47 0.127 | USP48 -0.182 | USP5 -0.331 | USP54 0.0379 | USP7 -0.51 | USP8 -0.181
